In all, about 5,500 compounds went through this assay and about 2,000 (36%) were called active. Inconclusive results (about 18%) are left out. Rule as the data show it: active = normalized growth mostly below about 0.91 (no sharp cut-off); inconclusive = no clear call, values can overlap the other calls; inactive = mostly above about 0.92. The list shows a part of the results.
Assay: chemical genetic growth profiling, strain panel (AID 1159580);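 also: tested at 20 µM; growth read once vehicle control cultures reached saturation at 30 °C; 1 = growth at the plate median or of vehicle wells; lower values mean less growth of the strain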
Details: S. cerevisiae deletion strains, growth OD

Measured: normalized growth

CC(=O)NC(C(=O)O)C(C)(C)SN=O (centres undefined)
inactive: locus YAL013W, strain DEP1, stronger effect = lower value 1.02 | locus YAL021C, strain ccr4, stronger effect = lower value 1.01 | locus YAL026C, strain drs2, stronger effect = lower value 0.992 | locus YAL030W, strain snc1, stronger effect = lower value 0.991 | locus YBL061C, strain skt5, stronger effect = lower value 0.984 | locus YBR009C, strain hhf1, stronger effect = lower value 1 | locus YBR021W, strain FUR4, stronger effect = lower value 0.977 | locus YBR023C, strain chs3, stronger effect = lower value 0.994 | locus YBR171W, strain sec66, stronger effect = lower value 0.993 | locus YBR229C, strain ROT2, stronger effect = lower value 1.01 | locus YBR231C, strain swc5, stronger effect = lower value 0.996 | locus YBR279W, strain paf1, stronger effect = lower value 0.986 | locus YCL011C, strain gbp2, stronger effect = lower value 0.996 | locus YCL016C, strain dcc1, stronger effect = lower value 0.985 | locus YCL029C, strain bik1, stronger effect = lower value 0.981 | locus YCL061C, strain MRC1, stronger effect = lower value 0.999 | locus YCL069W, strain vba3, stronger effect = lower value 0.991 | locus YCR088W, strain abp1, stronger effect = lower value 0.983 | locus YDL005C, strain med2, stronger effect = lower value 0.977 | locus YDL035C, strain GPR1, stronger effect = lower value 1 | locus YDL040C, strain nat1, stronger effect = lower value 0.996 | locus YDL074C, strain BRE1, stronger effect = lower value 1.06 | locus YDL101C, strain DUN1, stronger effect = lower value 1 | locus YDL134C, strain PPH21, stronger effect = lower value 1.01 | locus YDL185W, strain tfp1, stronger effect = lower value 0.98 | locus YDL192W, strain arf1, stronger effect = lower value 0.999 | locus YDR001C, strain nth1, stronger effect = lower value 0.984 | locus YDR069C, strain doa4, stronger effect = lower value 0.984 | locus YDR101C, strain arx1, stronger effect = lower value 1 | locus YDR137W, strain rgp1, stronger effect = lower value 1.04 | locus YDR150W, strain NUM1, stronger effect = lower value 0.978 | locus YDR159W, strain sac3, stronger effect = lower value 0.997 | locus YDR162C, strain NBP2, stronger effect = lower value 1.03 | locus YDR195W, strain ref2 0.949 | locus YDR297W, strain sur2, stronger effect = lower value 0.98 | locus YDR318W, strain mcm21, stronger effect = lower value 1 | locus YDR334W, strain swr1, stronger effect = lower value 0.976 | locus YDR335W, strain msn5, stronger effect = lower value 0.982 | locus YDR388W, stronger effect = lower value 1 | locus YDR392W, strain spt3, stronger effect = lower value 0.98 | locus YDR502C, strain sam2, stronger effect = lower value 1 | locus YEL003W, strain gim4, stronger effect = lower value 0.988 | locus YEL037C, strain rad23, stronger effect = lower value 0.984 | locus YEL061C, strain CIN8 (second series), stronger effect = lower value 0.989 | locus YEL061C, strain CIN8, stronger effect = lower value 1 | locus YER015W, strain faa2, stronger effect = lower value 0.996 | locus YER016W, strain bim1, stronger effect = lower value 0.991 | locus YER110C, stronger effect = lower value 0.984 | locus YER111C, strain swi4, stronger effect = lower value 0.981 | locus YER155C, strain BEM2 (second series), stronger effect = lower value 0.989 | locus YER155C, strain BEM2, stronger effect = lower value 1 | locus YER167W, strain BCK2, stronger effect = lower value 0.995 | locus YFR010W, strain ubp6, stronger effect = lower value 0.976 | locus YGL078C, strain dbp3, stronger effect = lower value 0.99 | locus YGL086W, strain mad1, stronger effect = lower value 0.988 | locus YGL167C, strain pmr1, stronger effect = lower value 0.99 | locus YGL173C, strain kem1, stronger effect = lower value 0.995 | locus YGL227W, strain vid30, stronger effect = lower value 0.992 | locus YGL240W, strain doc1, stronger effect = lower value 0.989 | locus YGL248W, strain PDE1, stronger effect = lower value 1.01 | locus YGL253W, strain hxk2, stronger effect = lower value 0.983 | locus YGR078C, strain PAC10, stronger effect = lower value 1.02 | locus YGR135W, strain pre9, stronger effect = lower value 1 | locus YGR229C, strain SMI1, stronger effect = lower value 1.05 | locus YGR252W, strain gcn5, stronger effect = lower value 1.01 | locus YHR013C, strain ard1, stronger effect = lower value 0.972 | locus YHR027C, strain rpn1, stronger effect = lower value 1.01 | locus YHR030C, strain SLT2, stronger effect = lower value 1 | locus YHR079C, strain IRE1 (second series), stronger effect = lower value 0.999 | locus YHR094C, strain hxt1, stronger effect = lower value 0.98 | locus YHR129C, strain ARP1, stronger effect = lower value 0.998 | locus YHR142W, strain chs7, stronger effect = lower value 0.978 | locus YHR200W, strain rpn10, stronger effect = lower value 0.992 | locus YIL066C, strain RNR3, stronger effect = lower value 1.01 | locus YIL073C, strain SPO22, stronger effect = lower value 0.913 | locus YIL125W, strain kgd1, stronger effect = lower value 0.99 | locus YIR030C, strain dcg1, stronger effect = lower value 1 | locus YJL092W, strain hpr5, stronger effect = lower value 0.983 | locus YJL095W, strain BCK1 (second series), stronger effect = lower value 0.989 | locus YJL095W, strain BCK1, stronger effect = lower value 1.07 | locus YJL115W, strain asf1, stronger effect = lower value 0.986 | locus YJL129C, strain trk1, stronger effect = lower value 0.995 | locus YJL134W, strain LCB3, stronger effect = lower value 1 | locus YJL154C, strain vps35, stronger effect = lower value 0.975 | locus YJL164C, strain tpk1, stronger effect = lower value 1 | locus YJL166W, strain qcr8, stronger effect = lower value 0.996 | locus YJL168C, strain set2, stronger effect = lower value 1.01 | locus YJL187C, strain SWE1 (second series), stronger effect = lower value 1 | locus YJL187C, strain SWE1, stronger effect = lower value 0.989
